Assay results as given in PMC4552634, “A New Set of Chemical Starting Points with Plasmodium falciparum Transmission-Blocking Potential for Antimalarial Drug Discovery” (PLoS ONE, 2015).
Where two headings read alike, the source gives them in different places. Hit rate of the full screen: of about 13,000 compounds, about 3,200 (25%) showed an effect of 50% or more. This is one part of the list.

Tested on: P. falciparum stage V gametocytes
Set-up: BacTiter-Glo ATP luminescence viability of purified stage V gametocytes in 384-well plates, per cent inhibition versus DMSO
Conditions: 48 h, 5 µM, inhibitor

Row | SMILES | % Inhibition [%] | % Inhibition (% Inhibition) [%]
1 | c1ccc(CN2CCC(NCc3ccc(-c4ccc(CNCc5cccnc5)cn4)cc3)CC2)cc1 [TCMDC-141613] | -15.37 | 
2 | c1ccc2[nH]c(-c3ccc(-c4ccc(CN5CCCCC5)cc4)s3)nc2c1 [TCMDC-136768] | 35.93 | 
3 | COc1cc2c(C3CCN(CC4CCN(C(=O)/C=C/c5ccc(Cl)c(Cl)c5)CC4)CC3)c[nH]c2cn1 [TCMDC-140246] | -34.41 | 
4 | Cc1ccccc1Cc1cccc(/N=C(\N)Nc2ccc(Cl)cc2)n1 [TCMDC-138942] | 89.67 | 
5 | CN1CCc2cc(NS(=O)(=O)c3ccc(-c4ccc(Cl)cc4)cc3)c(OCCCN3CCCCC3)cc2CC1 [TCMDC-141754] | 108.9 | 
6 | CC(CNC1CCN(CCn2c(=O)ccc3ccc(F)cc32)CC1)c1ccccc1 (stereo not shown) [TCMDC-135136] | 3.185 | 
7 | CN1CCCC1CCNCc1cccc(-c2cnc(N3CCCC(C)(C)C3)nc2)c1 (stereo not drawn) [TCMDC-133144] | 90.28 | 
8 | CC(CN1CCN(CC(c2ccc(F)cc2)N2CCN(C)CC2)CC1)C(=O)c1ccc(O)cc1 (stereo not shown) [TCMDC-125496] | 29.96 | 
9 | CCCC(C)Nc1nc(C)cc(N[C@@H](Cc2ccccc2)C(=O)NCc2cccc(F)c2)n1 (stereo partly drawn) [TCMDC-134764] | -38.43 | 
10 | CC(C)c1cc(N)c2cc(NC(=O)COCC(=O)Nc3ccc4nc(C(C)C)cc(N)c4c3)ccc2n1 [TCMDC-140151] | 20.51 | 
11 | CN1CCCN(Cc2ccc(-c3cccc(NC(=O)c4cccc(C#N)c4)c3)cc2)CC1 [TCMDC-132648] | 64.68 | 
12 | Cc1cc2nc(-c3ccc(OCC(=O)NCc4ccc(C(C)(C)C)cc4)cc3)[nH]c2cc1C [TCMDC-140440] | 63.48 | 
13 | CCN(CC)c1ccc(-c2nc3ncc(Cl)cc3[nH]2)cc1 [TCMDC-125094] | 7.94 | 
14 | NC(=NCCc1ccc(Cl)c(Cl)c1)c1ccc2ccccc2c1 [TCMDC-137525] | 0.5254 | 
15 | CN(Cc1cccc(O)c1)C1CCN(c2cc(NC(=O)c3cccc(F)c3)ccn2)CC1 [TCMDC-134962] | -30.72 | 
16 | Cn1ncc2ccc(Nc3nccc(-c4ccc5c(c4)c(N)nn5C)n3)cc21 [TCMDC-137049] | 80.69 | 
17 | CN(c1cc(NC(=O)c2ccc(F)cc2)ccn1)C1CCN(Cc2ccc(C#N)cc2)CC1 [TCMDC-134979] | 11.6 | 
18 | CO/C(=C\C=C\c1cc2cc(Cl)c(Cl)cc2[nH]1)C(=O)NCCCNCCN(C)c1ccccc1 [TCMDC-139496] | 56.16 | 
19 | CC(C)c1sc(N2CCN(C)CC2)nc1C(=O)Nc1ccc(F)cc1C(F)(F)F [TCMDC-134300] | 32.87 | 
20 | O=C(Nc1cccc(-c2ccc(-c3nc4cc(C(F)(F)F)ccc4[nH]3)s2)c1)c1c[nH]cn1 [TCMDC-136934] | 63.59 | 
21 | O=C(/C=C/c1ccc(C(F)(F)F)cc1)NCCCCCN1CCC(c2c[nH]c3ccccc23)CC1 [TCMDC-139209] | 23.24 | 
22 | CCCCN1CCN(CCCNc2c3ccccc3nc3ccccc23)CC1 [TCMDC-137572] | 99.41 | 
23 | CN(CCCCNC(=O)/C=C/c1ccccc1)C1CC2(CCN(C(=O)OC(C)(C)C)CC2)c2ccccc21 (stereo not shown) [TCMDC-132882] | -12.8 | 
24 | Cc1cccc2nc(-c3cccc(-c4ccc(CN5CCC(C(N)=O)CC5)cc4)c3)[nH]c12.O=C(O)C(F)(F)F [TCMDC-132697] | 21.78 | 
25 | CCn1ncc2c(N3CCCC3=O)cc(C(=O)N[C@@H](Cc3ccccc3)[C@H](O)CNC(C)(C)c3cccc(OC)c3)cc21 [TCMDC-135063] | 45.35 | 

Row | SMILES | % Inhibition [%] | % Inhibition (% Inhibition) [%]
26 | COc1ccc(C2CC(c3cccs3)=NN2C(=O)c2ccco2)cc1OC (stereo not shown) [TCMDC-123796] | 12.69 | 
27 | Cc1cccc2[nH]c(-c3ccc(-c4cccc(CN5CCCC5CN)c4)cc3)nc12 (stereo not drawn) [TCMDC-132993] | 21.61 | 
28 | COCCNCc1ccc(-c2ccc(CN(C(=O)NC3CCCCC3)C3CCN(Cc4ccccc4)CC3)cc2)cc1 [TCMDC-140637] | 95.07 | 
29 | N#Cc1ccc(C(=O)Nc2cc(-c3cccc(O)c3)cc3[nH]ncc23)cc1 [TCMDC-134118] | 16.86 | 
30 | COc1cc2nc(NCCn3ccnc3C)nc(NCCc3ccccc3)c2cc1OC [TCMDC-135471] | 66.44 | 
31 | CCCCCc1cc(O)c2c(c1)OC(C)(C)CC2C1=CCN(Cc2cccnc2)CC1 (stereo not shown) [TCMDC-131417] | -23.46 | 
32 | CC(C)Cn1c(Sc2ccc(C#N)c([N+](=O)[O-])c2)nnc1-c1ccccc1 [TCMDC-141918] | 17.88 | 
33 | COc1cc(Nc2ccnc3ccc(C(F)(F)F)cc23)cc(OC)c1OC [TCMDC-138471] | 8.096 | 
34 | COc1ccc(C(=O)CCc2ccc(O)cc2)cc1 [TCMDC-124290] | -50.17 | 
35 | CC(C)(C)c1ccc(C(=O)NC2CCC(CCN3CCc4ccc(S(C)(=O)=O)cc4CC3)CC2)cc1C(F)(F)F (stereo not shown) [TCMDC-141428] | -32.14 | 
36 | Fc1ccc2nc(-c3cccc(-c4cccc(CN5CCN(c6ccncc6)CC5)c4)c3)[nH]c2c1 [TCMDC-132922] | 104.6 | 
37 | COc1cc(CS(C)(=O)=O)ccc1Nc1nccc(-c2c(-c3cccc(NC(=O)c4c(F)cccc4F)c3)nn3ccccc23)n1 [TCMDC-135792] | -6.854 | 
38 | COc1cc(Nc2ccc3cc(S(=O)(=O)N4CCCCC4C)ccc3n2)cc(OC)c1OC (stereo not shown) [TCMDC-125163] | -47.67 | 
39 | CCCCCCCCc1c(C)[nH]c(C)c(I)c1=O [TCMDC-137430] | 48.86 | 
40 | COc1ccc(CN2CCCN(Cc3cccc(NC(=O)c4cc5ccccc5s4)c3)CC2)cc1 [TCMDC-141867] | -63.54 | 
41 | COc1cccc2cc(C(=O)N[C@@H](CC(C)C)C(=O)N[C@H](/C=N/NC(=O)N3CCN(C)CC3)CCc3ccccc3)oc12 [TCMDC-136052] | 37.67 | 
42 | Cc1cc(NC(=O)Nc2cccc(Cl)c2Cl)c2ccccc2n1 [TCMDC-138971] | 10.53 | 
43 | CC(=O)Nc1nc(N)c2c(ccc3c2ccn3CC(C)C)n1 [TCMDC-137971] | 0.8169 | 
44 | CCNC(=O)Nc1ccc(N(C)c2ccnc(Nc3ccc(CS(C)(=O)=O)cc3)n2)cc1 [TCMDC-138759] | -39.6 | 
45 | CN(C)Cc1cc2c(O)c(Cc3ccccc3)ccc2o1 [TCMDC-124091] | 7.975 | 
46 | O=C1Nc2cccc3c2C1(CCCCN1CCC(c2cc4ccncc4[nH]2)CC1)CCC3 (stereo not shown) [TCMDC-141151] |  | 27.49
47 | FC(F)(F)c1cccc(-c2cc(NCCCn3ccnc3)nc(-c3ccncc3)n2)c1 [TCMDC-125414] | 56.64 | 
48 | CC(C)Cn1c(Sc2ccc(C#N)c([N+](=O)[O-])c2)nnc1-c1ccccc1Cl [TCMDC-135609] | 54.29 | 
49 | CCCN1CCN(CC(O)CNC(=O)Nc2ccc(Cl)cc2)CC1 (stereo not shown) [TCMDC-134645] | -0.7262 | 
50 | COc1ccc2nccc(NCC3(O)CCN(CCc4ccc5c(c4)OCCO5)CC3)c2n1 [TCMDC-141461] | 34.43 | 

Row | SMILES | % Inhibition [%] | % Inhibition (% Inhibition) [%]
51 | FC(F)(F)c1ccc2[nH]c(-c3ccc(-c4cccc(CNCCc5ccncc5)c4)s3)nc2c1.O=C(O)C(F)(F)F [TCMDC-132849] | -1.104 | 
52 | O=C1Nc2cccc3c2C1(CCCCN1CCC(c2cc4ccncc4[nH]2)CC1)CCC3 (stereo not shown) [TCMDC-141221] |  | 84.1
53 | CCc1nc2nc(C)cc(Nc3ccc(F)c(Cl)c3)n2n1 [TCMDC-124770] | 1.315 | 
54 | O=C(/C=C/c1ccc(Cl)c(Cl)c1)NC1CCC(CN2CCC(c3c[nH]c4ccncc34)CC2)CC1 (stereo not drawn) [TCMDC-140109] | 103.5 | 
55 | O=C(Nc1nccs1)c1cn(-c2ccccc2)nc1-c1ccc(Cl)s1 [TCMDC-123623] | 9.788 | 
56 | NCC1CCCN1Cc1cccc(-c2cccc(-c3nc4ccc(F)cc4[nH]3)c2)c1 (stereo not shown) [TCMDC-133001] | 98.63 | 
57 | c1ccc(CNCc2ccc(-c3cccc(-c4nc5ccccc5[nH]4)c3)cc2)cc1 [TCMDC-132545] | 18.29 | 
58 | COc1cc([N+](=O)[O-])ccc1NC(=O)Nc1ccc(OC(F)(F)F)cc1 [TCMDC-125388] | 60.01 | 
59 | C=C[C@H]1CN2CC[C@H]1C[C@H]2[C@H](O)c1ccnc2ccc(OC)cc12 [TCMDC-123939] |  | 23.69
60 | CC(C)(C)c1ccc(CN2CCC(NC(=O)c3ccc(-c4cccc(C(F)(F)F)c4)s3)CC2)cc1 [TCMDC-134348] | -9.273 | 
61 | OCCCCCCNc1ccnc2[nH]c3ccc(I)cc3c12 [TCMDC-131830] | 10 | 
62 | COc1cc2nc(N3CCC(CNC(=O)c4ccc(-c5ccc(C(=O)N(C)C)cc5OCCN(C)C)cc4)CC3)nc(N)c2cc1OC [TCMDC-138760] | 100.1 | 
63 | O=C(Nc1ccccc1)NC1CCN(CCC2(c3ccc(Cl)c(Cl)c3)COCN(C(=O)c3ccccc3)C2)C1 (stereo not shown) [TCMDC-141759] | 59.82 | 
64 | CCCCCCCc1c2c(C)c(C(=O)OCC)nc-2cc2n1CC(C)=C2C [TCMDC-124023] | 93.66 | 
65 | CN1CC=C(c2c[nH]c3ccc(Br)cc23)CC1 [TCMDC-139098] | -11.28 | 
66 | Nc1nc(N)c2c(ccc3c2ncn3Cc2ccccc2)n1 [TCMDC-137749] | 33.84 | 
67 | CCOC(=O)c1cn(CC)c2cc(N(C)CCc3ccc(OC)c(OC)c3)c(F)cc2c1=O [TCMDC-124159] | 16.46 | 
68 | O=C(Nc1cccc(Cl)c1)c1cc2ccccc2cc1O [TCMDC-124171] | 9.946 | 
69 | CCCC(CNC(=O)c1cc2c(Cl)cc(Cl)cc2[nH]1)CNc1cc(=O)c2ccccc2[nH]1 (stereo not shown) [TCMDC-140519] | -10.38 | 
70 | CCCCCOc1ccc(C(O)C(CN2CCCCC2)c2ccccc2)cc1 (stereo not shown) [TCMDC-124165] | 1.137 | 
71 | Cc1nnsc1C(=O)Nc1ccc(-c2cccc(-c3nc4ccc(C(F)(F)F)cc4[nH]3)c2)cc1 [TCMDC-137085] | 34.28 | 
72 | CC(C)=CCN1CCC(C(=O)Nc2ccc(-c3nc4ccccc4[nH]3)cc2)CC1 [TCMDC-124613] | -52.31 | 
73 | Cc1cccc2[nH]c(-c3ccc(-c4ccc(NC(=O)Nc5ccc(Cl)cc5)cc4)cc3)nc12 [TCMDC-133184] | -26.89 | 
